Where two headings read alike, the source gives them in different places.
Experiments:
Conditions in all cases: n = 1
TAOK3 = test system: TAOK3
TBK1 = test system: TBK1
TEC = test system: TEC
TESK1 = test system: TESK1
TGFBR1 = test system: TGFBR1
TGFBR2 = test system: TGFBR2
TIE1 = test system: TIE1
TIE2 = test system: T1, TIE2
T1 construct: gene TEK

TLK1 = test system: TLK1
TLK2 = test system: TLK2
[1] = concentration: 1 μM, replicates: in singlicate
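Note: KINOMEscan kinase panel screen.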

## Cc1ccc(NC(=O)Nc2cccc(C(F)(F)F)c2)cc1 [GSK955403]
TAOK3; 1 µM
  %Inh: 0%
TBK1; 1 µM
  %Inh: 33%
TEC; 1 µM
  %Inh: 7%
TESK1; 1 µM
  %Inh: 36%
TGFBR1; 1 µM
  %Inh: 6%
TGFBR2; 1 µM
  %Inh: 0%
TIE1; 1 µM
  %Inh: 13%
TIE2; 1 µM
  %Inh: 38%
TLK1; 1 µM
  %Inh: 20%
TLK2; 1 µM
  %Inh: 3%

## CCCc1ccc(S(=O)(=O)NC2CCN(c3ccnc(Nc4ccc(F)cc4)n3)C2)cc1 (centres unmarked) [GSK1379715]
TAOK3; [1]
  %Inh: 0%
TBK1; [1]
  %Inh: 0%
TEC; [1]
  %Inh: 0%
TESK1; [1]
  %Inh: 74%
TGFBR1; [1]
  %Inh: 0%
TGFBR2; [1]
  %Inh: 0%
TIE1; [1]
  %Inh: 0%
TIE2; [1]
  %Inh: 0%
TLK1; [1]
  %Inh: 0%
TLK2; [1]
  %Inh: 0%

## CC1=C(C(=O)Nc2cc3cn[nH]c3cc2F)C(c2ccc(C(F)(F)F)cc2)CC(=O)N1 (centres unmarked) [GSK429286]
TAOK3; [1]
  %Inh: 0%
TBK1; [1]
  %Inh: 4%
TEC; [1]
  %Inh: 18%
TESK1; [1]
  %Inh: 30%
TGFBR1; [1]
  %Inh: 0%
TGFBR2; [1]
  %Inh: 0%
TIE1; [1]
  %Inh: 12%
TIE2; [1]
  %Inh: 0%
TLK1; [1]
  %Inh: 10%
TLK2; [1]
  %Inh: 0%

## Nc1nc(-c2nccs2)c(-c2ccnc3ccccc23)s1 [GW693542]
TAOK3; [1]
  %Inh: 0%
TBK1; [1]
  %Inh: 5%
TEC; [1]
  %Inh: 16%
TESK1; [1]
  %Inh: 26%
TGFBR1; [1]
  %Inh: 27%
TGFBR2; [1]
  %Inh: 55%
TIE1; [1]
  %Inh: 26%
TIE2; [1]
  %Inh: 0%
TLK1; [1]
  %Inh: 0%
TLK2; [1]
  %Inh: 0%

## Cl.c1ccc(-c2n[nH]cc2-c2ccnc(-c3ccc(CN4CCOCC4)cc3)c2)nc1 [GW776245]
TAOK3; [1]
  %Inh: 0%
TBK1; [1]
  %Inh: 61%
TEC; [1]
  %Inh: 17%
TESK1; [1]
  %Inh: 6%
TGFBR1; 1 µM
  %Inh: 94.5%
TGFBR2; [1]
  %Inh: 87%
TIE1; [1]
  %Inh: 0%
TIE2; [1]
  %Inh: 24%
TLK1; [1]
  %Inh: 0%
TLK2; [1]
  %Inh: 0%

## Cc1ccc(C(=O)Nc2ccc(Nc3ccnc4cc(-c5ccccn5)ccc34)cc2O)cc1.Cl [GW440146]
TAOK3; [1]
  %Inh: 0%
TBK1; [1]
  %Inh: 0%
TEC; [1]
  %Inh: 13%
TESK1; [1]
  %Inh: 13%
TGFBR1; [1]
  %Inh: 3%
TGFBR2; [1]
  %Inh: 26%
TIE1; [1]
  %Inh: 19%
TIE2; [1]
  %Inh: 0%
TLK1; [1]
  %Inh: 0%
TLK2; [1]
  %Inh: 0%

## Nc1ncnc2[nH]c(-c3ccccc3)nc12 [AH5015]
TAOK3; [1]
  %Inh: 9%
TBK1; [1]
  %Inh: 10%
TEC; [1]
  %Inh: 28%
TESK1; [1]
  %Inh: 30%
TGFBR1; [1]
  %Inh: 10%
TGFBR2; [1]
  %Inh: 9%
TIE1; [1]
  %Inh: 38%
TIE2; [1]
  %Inh: 0%
TLK1; [1]
  %Inh: 0%
TLK2; [1]
  %Inh: 0%

## Cc1cccc(-c2nc(Nc3ccc4[nH]ncc4c3)c3ccccc3n2)n1 [GW857175]
TAOK3; [1]
  %Inh: 19%
TBK1; [1]
  %Inh: 35%
TEC; [1]
  %Inh: 3%
TESK1; [1]
  %Inh: 5%
TGFBR2; [1]
  %Inh: 0%
TIE1; [1]
  %Inh: 17%
TIE2; [1]
  %Inh: 49%
TLK1; [1]
  %Inh: 23%
TLK2; [1]
  %Inh: 0%

## Cc1cc(-c2ccc3c(c2)CC[C@@H](N[C@@H](C)c2ccccc2)C3)cnc1N.Cl [GW412617]
TAOK3; [1]
  %Inh: 14%
TBK1; [1]
  %Inh: 11%
TEC; [1]
  %Inh: 1%
TESK1; [1]
  %Inh: 11%
TGFBR1; [1]
  %Inh: 0%
TGFBR2; [1]
  %Inh: 20%
TIE1; [1]
  %Inh: 35%
TIE2; [1]
  %Inh: 0%
TLK1; [1]
  %Inh: 4%
TLK2; [1]
  %Inh: 0%

## CS(=O)(=O)c1ccc(-c2c(-c3ncn[nH]3)sc(N3CCOCC3)c2C#N)cc1
TAOK3; [1]
  %Inh: 0%
TBK1; [1]
  %Inh: 14%
TEC; [1]
  %Inh: 9%
TESK1; [1]
  %Inh: 0%
TGFBR1; [1]
  %Inh: 12%
TGFBR2; [1]
  %Inh: 10%
TIE1; [1]
  %Inh: 11%
TIE2; [1]
  %Inh: 9%
TLK1; [1]
  %Inh: 5%
TLK2; [1]
  %Inh: 0%

## CC(C)(C)c1ccc(C(=O)Nc2cn3cc(Cl)ccc3n2)cc1
TAOK3; [1]
  %Inh: 0%
TBK1; [1]
  %Inh: 0%
TEC; [1]
  %Inh: 0%
TESK1; [1]
  %Inh: 0%
TGFBR1; [1]
  %Inh: 0%
TGFBR2; [1]
  %Inh: 0%
TIE1; [1]
  %Inh: 0%
TIE2; [1]
  %Inh: 13%
TLK1; [1]
  %Inh: 23%
TLK2; [1]
  %Inh: 0%

## Cc1c(Cn2ccn3c(=O)cc(N4CCOCC4)nc23)cccc1C(F)(F)F [GSK2289044]
TAOK3; [1]
  %Inh: 0%
TBK1; [1]
  %Inh: 7%
TEC; [1]
  %Inh: 0%
TESK1; [1]
  %Inh: 17%
TGFBR1; [1]
  %Inh: 0%
TGFBR2; [1]
  %Inh: 0%
TIE1; [1]
  %Inh: 10%
TIE2; [1]
  %Inh: 0%
TLK1; [1]
  %Inh: 0%
TLK2; [1]
  %Inh: 0%

## Cc1cc(N2Cc3ccccc3C2)nc(Nc2ccc(S(=O)(=O)N3CCOCC3)cc2)n1.Cl [GSK1669917]
TAOK3; [1]
  %Inh: 0%
TBK1; [1]
  %Inh: 30%
TEC; [1]
  %Inh: 0%
TESK1; [1]
  %Inh: 12%
TGFBR1; [1]
  %Inh: 0%
TGFBR2; [1]
  %Inh: 0%
TIE1; [1]
  %Inh: 0%
TIE2; [1]
  %Inh: 0%
TLK1; [1]
  %Inh: 2%
TLK2; [1]
  %Inh: 0%

## Cc1ccccc1-n1cnc2c(N)ncnc21 [SKF-97510]
TAOK3; [1]
  %Inh: 0%
TBK1; [1]
  %Inh: 7%
TEC; [1]
  %Inh: 9%
TESK1; [1]
  %Inh: 3%
TGFBR1; [1]
  %Inh: 0%
TGFBR2; [1]
  %Inh: 0%
TIE1; [1]
  %Inh: 0%
TIE2; [1]
  %Inh: 0%
TLK1; [1]
  %Inh: 81%
TLK2; [1]
  %Inh: 7%

## O=C(O)COc1ncnc2cc(-c3ccc4[nH]ncc4c3)sc12
TAOK3; [1]
  %Inh: 0%
TBK1; [1]
  %Inh: 11%
TEC; [1]
  %Inh: 0%
TESK1; [1]
  %Inh: 13%
TGFBR1; [1]
  %Inh: 10%
TGFBR2; [1]
  %Inh: 18%
TIE1; [1]
  %Inh: 24%
TIE2; [1]
  %Inh: 21%
TLK1; [1]
  %Inh: 22%
TLK2; [1]
  %Inh: 0%

## COc1ccc(Nc2nccc(-c3cccc(NC(=O)c4cc5cc(F)ccc5[nH]4)c3)n2)cc1 [GSK1229782]
TAOK3; [1]
  %Inh: 0%
TBK1; [1]
  %Inh: 24%
TEC; [1]
  %Inh: 19%
TESK1; [1]
  %Inh: 34%
TGFBR1; [1]
  %Inh: 17%
TGFBR2; [1]
  %Inh: 10%
TIE1; [1]
  %Inh: 0%
TIE2; [1]
  %Inh: 17%
TLK1; [1]
  %Inh: 4%
TLK2; [1]
  %Inh: 0%

## Cl.Oc1ccc(-c2nc(-c3ccccc3)[nH]c2-c2ccncc2)cc1 [SB-428218]
TAOK3; [1]
  %Inh: 0%
TBK1; [1]
  %Inh: 18%
TEC; [1]
  %Inh: 0%
TESK1; [1]
  %Inh: 36%
TGFBR1; [1]
  %Inh: 60%
TGFBR2; [1]
  %Inh: 7%
TIE1; [1]
  %Inh: 0%
TIE2; [1]
  %Inh: 0%
TLK1; [1]
  %Inh: 0%
TLK2; [1]
  %Inh: 0%

## CC(C)(C)c1ccc(C(=O)Nc2cn3cc(-c4cccnc4)ccc3n2)cc1
TAOK3; [1]
  %Inh: 0%
TBK1; [1]
  %Inh: 40%
TEC; [1]
  %Inh: 10%
TESK1; [1]
  %Inh: 4%
TGFBR1; [1]
  %Inh: 1%
TGFBR2; [1]
  %Inh: 7%
TIE1; [1]
  %Inh: 4%
TIE2; [1]
  %Inh: 27%
TLK1; [1]
  %Inh: 46%
TLK2; [1]
  %Inh: 5%

## Cc1cccc(-c2cc(Nc3ccncc3)c3ccccc3n2)n1 [GSK223675]
TAOK3; [1]
  %Inh: 0%
TBK1; [1]
  %Inh: 28%
TEC; [1]
  %Inh: 0%
TESK1; [1]
  %Inh: 63%
TGFBR2; [1]
  %Inh: 0%
TIE1; [1]
  %Inh: 0%
TIE2; [1]
  %Inh: 0%
TLK1; [1]
  %Inh: 21%
TLK2; [1]
  %Inh: 0%

— PMC5540273 (PLoS ONE, 2017)
